Test systems include SR leukemia; RPMI-8226 leukemia; OVCAR-8 ovarian; OVCAR-5 ovarian; OVCAR-4 ovarian; SK-OV-3 ovarian; IGROV1 ovarian; OVCAR-3 ovarian; HS 578T breast; NCI/ADR-RES ovarian; T-47D breast; BT-549 breast; MDA-MB-435 melanoma; SW-620 colon; MCF7 breast; HCT-116 colon; HCC-2998 colon; KM12 colon.
Common to all, as to test: NCI-60 one-dose screen, 48 h (100 = growth as untreated, 0 = no growth, -100 = all killed)
What all share (details): 10 µM unless noted

About 83,000 compounds went through this panel and 20% of them were active in at least one assay; those are over-represented in the sample as a whole.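 The test compound was applied at a single concentration to cells in 96-well plates for 48 hours, and percent growth was recorded.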 Unmarked numbers belong to inactive results. Active and inactive are the calls of the source. How the source made its calls: active means growth percent below 10; inactive means the rest.

Consider `COc1cccc(-c2nn(-c3ccccc3)cc2-c2ccnc(NCCCNS(=O)(=O)c3ccccc3)c2)c1`, for which the growth was 2.99% (active) with SR leukemia; 18.4% in the assay with RPMI-8226 leukemia; 16% with OVCAR-8 ovarian; 67.2% with OVCAR-5 ovarian; 39.6% in the assay with OVCAR-4 ovarian; 43% with SK-OV-3 ovarian. The growth with IGROV1 ovarian is 31.3%; in the assay with OVCAR-3 ovarian, 41.3%; with HS 578T breast, 37.5%; with NCI/ADR-RES ovarian, 21.1%; in the assay with T-47D breast it was -4.99% (active); in the assay with BT-549 breast it was 35.7%. Also, the growth is 37.4% in the assay on MDA-MB-435 melanoma; 46.5% in the assay on SW-620 colon; 18.2% in the assay with MCF7 breast; 25.7% with HCT-116 colon; 19.7% in the assay on HCC-2998 colon; 29.6% in the assay with KM12 colon.

Regarding `N#C/C(=C\c1ccc(-c2ccccc2)o1)c1nc(-c2ccco2)cs1`, the growth was 103% with SR leukemia; 49.6% in the assay with RPMI-8226 leukemia; 96.9% in the assay with OVCAR-8 ovarian; 53.8% with OVCAR-5 ovarian; 11% in the assay with OVCAR-4 ovarian; 97.2% with SK-OV-3 ovarian. Moreover, the growth with IGROV1 ovarian is 43.1%; in the assay with OVCAR-3 ovarian it was 78.7%; in the assay on HS 578T breast, 95.7%; in the assay with NCI/ADR-RES ovarian it was 95.5%; with T-47D breast it was -26% (active); with BT-549 breast, 94.6%. In addition, the growth in the assay with MDA-MB-435 melanoma was 99.2%; in the assay with SW-620 colon, 99.2%; with MCF7 breast, 17.6%; with HCT-116 colon, 87%; in the assay with HCC-2998 colon it was 32.1%; with KM12 colon it was 48.1%.

Turning to `CC(C)(C)c1cc(-n2c(-c3ccc(Cl)cc3)nc3cc(C(=O)Nc4ccc(Cl)cc4)ccc32)n[nH]1`, the growth in the assay on SR leukemia is 70.3%; in the assay with RPMI-8226 leukemia it was 51.1%; in the assay with OVCAR-8 ovarian, 61.6%; in the assay on OVCAR-5 ovarian, 93%; in the assay on OVCAR-4 ovarian, 56.4%; in the assay with SK-OV-3 ovarian, 99.8%. Besides, the growth in the assay with IGROV1 ovarian was 40.3%; with OVCAR-3 ovarian, 45.8%; in the assay with HS 578T breast, 55.8%; in the assay with NCI/ADR-RES ovarian, 40.4%; with T-47D breast it was 25.2%; in the assay with BT-549 breast it was 58.7%. For the same compound, the growth was 73.3% in the assay on MDA-MB-435 melanoma; 55.9% in the assay on SW-620 colon; 38.5% in the assay with MCF7 breast; 28.2% with HCT-116 colon; 63.9% with HCC-2998 colon; 25.9% in the assay on KM12 colon.

In the case of `Oc1ccc(CCC2CCCC(CCc3ccc(OCCF)cc3)N2)cc1` (configuration not stated), the growth in the assay with SR leukemia was 67.2%; in the assay on RPMI-8226 leukemia, 90.8%; with OVCAR-8 ovarian it was 93.3%; in the assay with OVCAR-5 ovarian, 89.4%; with OVCAR-4 ovarian it was 82.9%; with SK-OV-3 ovarian, 96%. In addition, the growth was 96.2% in the assay on IGROV1 ovarian; 107% with OVCAR-3 ovarian; 97.5% in the assay with HS 578T breast; 87.6% in the assay with NCI/ADR-RES ovarian; 72.8% with T-47D breast; 96.4% with BT-549 breast. The growth in the assay on MDA-MB-435 melanoma was 99.5%; with SW-620 colon it was 112%; with MCF7 breast, 89%; in the assay on HCT-116 colon it was 86%; in the assay on HCC-2998 colon, 88.4%; in the assay with KM12 colon it was 104%.

In the case of `CC(C)(C)c1[nH]nc2c1C(c1cc3ccccc3[nH]c1=O)Nc1cc(C(=O)OCc3ccccc3)ccc1N2` (configuration not stated), the growth with SR leukemia is 38.9%; in the assay on RPMI-8226 leukemia, 53.6%; in the assay on OVCAR-8 ovarian, 64.9%; in the assay with OVCAR-5 ovarian, 87.8%; in the assay with OVCAR-4 ovarian, 54.3%; with SK-OV-3 ovarian, 83%. In addition, the growth was 78.5% in the assay with IGROV1 ovarian; 49.2% in the assay with OVCAR-3 ovarian; 66.6% in the assay with HS 578T breast; 86.8% in the assay on NCI/ADR-RES ovarian; 36.7% in the assay on T-47D breast; 56.4% in the assay on BT-549 breast. The growth was 39.9% in the assay with MDA-MB-435 melanoma; 54.4% in the assay on SW-620 colon; 38.1% in the assay on MCF7 breast; 38.4% in the assay on HCT-116 colon; 55.9% with HCC-2998 colon; 31% with KM12 colon.

Consider `CCCCC[C@H]1C/C=C2/C(=O)C=C[C@@H]2C/C=C\CCCC(=O)O[C@@H](CCCCC)C/C=C2/C(=O)C=C[C@@H]2C/C=C\CCCC(=O)O1`, for which the growth with SR leukemia is -21.5% (active); in the assay on RPMI-8226 leukemia it was -30.4% (active); with OVCAR-8 ovarian it was -20.7% (active); in the assay with OVCAR-5 ovarian, -68.2% (active); with OVCAR-4 ovarian, -74.3% (active); with SK-OV-3 ovarian it was -52.7% (active). Further, the growth in the assay on IGROV1 ovarian was -68.3% (active); with OVCAR-3 ovarian, -93.5% (active); with HS 578T breast, 4.33% (active); in the assay with NCI/ADR-RES ovarian it was -2.14% (active); in the assay on T-47D breast it was -74.8% (active); in the assay on BT-549 breast it was -72.9% (active). For the same compound, the growth with MDA-MB-435 melanoma was -78.9% (active); in the assay on SW-620 colon, -54.1% (active); in the assay with MCF7 breast, -70.9% (active); in the assay on HCT-116 colon, -96.4% (active); in the assay on HCC-2998 colon, -79.5% (active); with KM12 colon, -86.3% (active).

For the compound `COc1cc(/C=C2\C(=O)N(CC(O)COc3cc(O)c4c(=O)cc(-c5ccccc5)oc4c3)c3ccccc32)cc(OC)c1O` (configuration not stated), the growth with SR leukemia is 45.9%; in the assay on RPMI-8226 leukemia it was 57.9%; in the assay on OVCAR-8 ovarian, 77%; in the assay on OVCAR-5 ovarian it was 113%; in the assay with OVCAR-4 ovarian it was 78.7%; in the assay with SK-OV-3 ovarian, 111%. In addition, the growth is 51.3% with IGROV1 ovarian; 69.5% with OVCAR-3 ovarian; 85.1% in the assay on HS 578T breast; 87.5% in the assay with NCI/ADR-RES ovarian; 58.2% with T-47D breast; 96.7% in the assay with BT-549 breast. The growth in the assay with MDA-MB-435 melanoma is 54.7%; with SW-620 colon, 89.9%; in the assay with MCF7 breast, 32.8%; in the assay with HCT-116 colon it was 78.4%; in the assay with HCC-2998 colon, 99.7%; in the assay on KM12 colon, 82%.

Take `CC1(C)C=CC[C@]2(C)[C@H]3CC[C@@H]4[C@H]5[C@H](C(=O)/C=C/c6cccnc6)CC[C@]5(CO)CC[C@@]4(C)[C@]3(C)CC[C@@H]12`: the growth with SR leukemia was -26.9% (active); in the assay with RPMI-8226 leukemia it was -18.5% (active); in the assay with OVCAR-8 ovarian it was -11.7% (active); with OVCAR-5 ovarian, -74.3% (active); in the assay on OVCAR-4 ovarian, -14.5% (active); in the assay with SK-OV-3 ovarian it was -46.6% (active). Also, the growth in the assay on IGROV1 ovarian was -54.5% (active); with OVCAR-3 ovarian, -94.6% (active); in the assay with HS 578T breast it was -42.9% (active); with NCI/ADR-RES ovarian, -32.2% (active); in the assay with T-47D breast, -74.5% (active); in the assay with BT-549 breast, -81% (active). Also, the growth in the assay on MDA-MB-435 melanoma is -57.1% (active); in the assay with SW-620 colon, -59% (active); with MCF7 breast, -21.8% (active); with HCT-116 colon it was -88.6% (active); in the assay on HCC-2998 colon, -66.8% (active); in the assay on KM12 colon, -80.7% (active).

As to `Clc1ccc2c(NCCNc3nc(-c4ccccc4)cc(-c4ccccc4)n3)ccnc2c1`, the growth with SR leukemia was -19.4% (active); with RPMI-8226 leukemia it was -34.4% (active); in the assay with OVCAR-8 ovarian, -70.6% (active); with OVCAR-5 ovarian, -79.7% (active); in the assay with OVCAR-4 ovarian, -66.4% (active); in the assay on SK-OV-3 ovarian, 83.6%. Moreover, the growth with IGROV1 ovarian is -83.1% (active); with OVCAR-3 ovarian it was -85.6% (active); with HS 578T breast, -17.2% (active); with NCI/ADR-RES ovarian, -41.8% (active); with T-47D breast, -59.7% (active); with BT-549 breast, 75.1%. Also, the growth with MDA-MB-435 melanoma is -82.6% (active); in the assay on SW-620 colon it was -53.7% (active); in the assay with MCF7 breast it was -68.7% (active); in the assay with HCT-116 colon it was -69.9% (active); in the assay on HCC-2998 colon, -28.7% (active); in the assay with KM12 colon, 5.29% (active).

Values taken from PubChem BioAssay (NCI).
